From PubChem BioAssay AID1259240 (Keith Lab, Institute of Cancer Science, University of …, 2017) come the findings set out here.

Calls of active or inactive are those of the source. Cut-off read from the data, not from the text of the source: active = fold change mostly below about -2 (no sharp cut-off); inactive = mostly above about -1.8.

The assay is described as follows: modulation of TERT promoter-driven luciferase – cell-based, luciferase reporter, human, primary screen (AID 1259240). Particulars: A2780 TERT promoter luciferase reporter, 16 h; at 20 µM, fold versus average of vehicle-only wells. For orientation: A reporter such as luciferase makes a cellular process visible.
With `c1coc(CSc2nc3ccccc3n3cnnc23)c1`, the fold change is 1.16 (inactive).

On to `CC1=NN(c2nc3ccccc3nc2-n2nc(C)cc2C)C(=O)C1`, for which the fold change was -1.08 (inactive).

For the molecule `Cc1nc2cc(-c3ccccc3)nn2c(C)c1CCC(=O)NC(C)c1ccc2c(c1)OCCO2` (configuration not stated), the fold change is -3.95 (active).

For the molecule `CCOc1ccc(S(=O)(=O)n2c(C)nc3ccccc32)cc1`, the fold change was -1.6 (inactive).

For `CCOC(=O)c1nn(-c2ccc(Cl)cc2)c(=O)c2c(NC(=O)C3CC3)scc12`, the fold change is -1.1 (inactive).

As to `COc1ccc(OC)c(S(=O)(=O)c2cc3cccc(OC)c3oc2=O)c1`, the fold change was -1.07 (inactive).

As for `CC(=O)NC1=NN(C(C)=O)C2(S1)C(=O)N(C)c1ccccc12` (configuration not stated), the fold change was -1.23 (inactive).

In the case of `c1ccn2c(SCc3ccc4c(c3)OCCO4)nnc2c1`, the fold change is 1.6 (inactive).

Regarding `COc1ccc(Nc2ncc(F)c(N3CCOCC3)n2)cc1`, the fold change was -3.37 (active).

`Cc1ccn(CN2CCN(Cn3ccc(C)n3)C2=S)n1`: the fold change is 1.29 (inactive).

On to `Oc1oc(-c2ccccc2)nc1C=Nc1ccc(Cl)c2cccnc12`, for which the call was inactive.

As to `O=C(NC1CCCCC1)c1cccc(NC2=NC3CS(=O)(=O)CC3S2)c1` (configuration not stated), the fold change was -1.15 (inactive).

With `O=S(=O)(c1cccc(-c2cn3ccccc3n2)c1)N1CCCCC1`, the fold change was -1.03 (inactive).

In the case of `Cc1ccc(CNc2nnc(Cc3ccncc3)c3ccccc23)cc1`, the fold change was -1.59 (inactive).

With `CCN1C(=O)N(CC)C2C1N(C(C)=O)C(=O)N2C(C)=O` (configuration not stated), the fold change is -1.76 (inactive).

`CCN1CCN(S(=O)(=O)c2ccc3[nH]c(=O)oc3c2)CC1`: the fold change was 1.02 (inactive).

As for `COc1ccc2c(=O)c(Oc3ccc(C)cc3)c(C(F)(F)F)oc2c1`, the fold change is -1.15 (inactive).
